# Out of some 5,500 compounds screened, about 2,000 (36%) were called active. Not shown: some 18% with an inconclusive outcome. The list shows a part of the results. Values without a mark were called inactive. Rule as the data show it: active = normalized growth mostly below about 0.91 (no sharp cut-off); inconclusive = no clear call, values can overlap the other calls; inactive = mostly above about 0.92.
# Assay: chemical genetic growth profiling, strain panel (AID 1159580);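 also: tested at 20 µM; growth read once vehicle control cultures reached saturation at 30 °C; 1 = growth at the plate median or of vehicle wells; lower values mean less growth of the strain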
# Details: S. cerevisiae deletion strains, growth OD
smiles,measurement,setting,value
COc1ccc(C=CC(=O)c2ccc(O)cc2O)cc1OC,normalized growth,"locus YAL021C, strain ccr4, active compounds read low",0.908
same,normalized growth,"locus YAL026C, strain drs2, active compounds read low",0.876 (active)
same,normalized growth,"locus YAL030W, strain snc1, active compounds read low",0.964
same,normalized growth,"locus YBL061C, strain skt5, active compounds read low",0.811 (active)
same,normalized growth,"locus YBR009C, strain hhf1, active compounds read low",0.867 (active)
same,normalized growth,"locus YBR023C, strain chs3, active compounds read low",0.797 (active)
same,normalized growth,"locus YBR171W, strain sec66, active compounds read low",0.965
same,normalized growth,"locus YBR231C, strain swc5, active compounds read low",0.86 (active)
same,normalized growth,"locus YBR279W, strain paf1, active compounds read low",0.879 (active)
same,normalized growth,"locus YCL011C, strain gbp2, active compounds read low",0.934
same,normalized growth,"locus YCL016C, strain dcc1, active compounds read low",0.936
same,normalized growth,"locus YCL061C, strain MRC1, active compounds read low",0.976
same,normalized growth,"locus YCL069W, strain vba3, active compounds read low",0.975
same,normalized growth,"locus YCR088W, strain abp1, active compounds read low",0.982
same,normalized growth,"locus YDL005C, strain med2, active compounds read low",0.983
same,normalized growth,"locus YDL040C, strain nat1, active compounds read low",0.984
same,normalized growth,"locus YDR001C, strain nth1, active compounds read low",0.971
same,normalized growth,"locus YDR069C, strain doa4, active compounds read low",0.953
same,normalized growth,"locus YDR137W, strain rgp1, active compounds read low",0.59 (active)
same,normalized growth,"locus YDR159W, strain sac3, active compounds read low",0.893
same,normalized growth,"locus YDR195W, strain ref2",1.16 [resistant] (active)
same,normalized growth,"locus YDR297W, strain sur2, active compounds read low",0.968
same,normalized growth,"locus YDR334W, strain swr1, active compounds read low",0.974
same,normalized growth,"locus YDR335W, strain msn5, active compounds read low",0.973
same,normalized growth,"locus YDR392W, strain spt3, active compounds read low",0.361 (active)
same,normalized growth,"locus YEL003W, strain gim4, active compounds read low",0.936
same,normalized growth,"locus YEL037C, strain rad23, active compounds read low",0.983
same,normalized growth,"locus YEL061C, strain CIN8 (second series), active compounds read low",0.977
same,normalized growth,"locus YER015W, strain faa2, active compounds read low",0.965
same,normalized growth,"locus YER016W, strain bim1, active compounds read low",0.979
same,normalized growth,"locus YER111C, strain swi4, active compounds read low",0.994
same,normalized growth,"locus YER155C, strain BEM2 (second series), active compounds read low",0.696 (active)
same,normalized growth,"locus YFR010W, strain ubp6, active compounds read low",0.96
same,normalized growth,"locus YGL167C, strain pmr1, active compounds read low",0.961
same,normalized growth,"locus YGL173C, strain kem1, active compounds read low",0.972
same,normalized growth,"locus YGL227W, strain vid30, active compounds read low",0.987
same,normalized growth,"locus YGL240W, strain doc1, active compounds read low",0.893
same,normalized growth,"locus YGL253W, strain hxk2, active compounds read low",0.862 (active)
same,normalized growth,"locus YHR013C, strain ard1, active compounds read low",0.842 (active)
same,normalized growth,"locus YHR027C, strain rpn1, active compounds read low",0.982
same,normalized growth,"locus YHR142W, strain chs7, active compounds read low",0.645 (active)
same,normalized growth,"locus YJL092W, strain hpr5, active compounds read low",0.972
same,normalized growth,"locus YJL095W, strain BCK1 (second series), active compounds read low",0.863 (active)
same,normalized growth,"locus YJL115W, strain asf1, active compounds read low",0.989
same,normalized growth,"locus YJL129C, strain trk1, active compounds read low",0.818 (active)
same,normalized growth,"locus YJL154C, strain vps35, active compounds read low",0.998
same,normalized growth,"locus YJL164C, strain tpk1, active compounds read low",0.859 (active)
same,normalized growth,"locus YJL166W, strain qcr8, active compounds read low",0.83 (active)
same,normalized growth,"locus YJL187C, strain SWE1, active compounds read low",0.929
same,normalized growth,"locus YKL160W, strain elf1, active compounds read low",0.83 (active)
same,normalized growth,"locus YKR026C, strain gcn3, active compounds read low",0.976
same,normalized growth,"locus YKR091W, strain srl3, active compounds read low",0.989
same,normalized growth,"locus YLL001W, strain dnm1, active compounds read low",0.935
same,normalized growth,"locus YLL026W, active compounds read low",0.914 (active)
same,normalized growth,"locus YLL041C, strain sdh2, active compounds read low",0.978
same,normalized growth,"locus YLR027C, strain aat2, active compounds read low",0.886 (active)
same,normalized growth,"locus YLR221C, strain rsa3, active compounds read low",0.855 (active)
same,normalized growth,"locus YLR258W, strain gsy2, active compounds read low",0.914 (active)
same,normalized growth,"locus YLR262C, strain YPT6 (second series), active compounds read low",0.65 (active)
same,normalized growth,"locus YLR320W, strain mms22, active compounds read low",0.732 (active)
same,normalized growth,"locus YLR342W, strain FKS1, active compounds read low",0.96
same,normalized growth,"locus YLR357W, strain rsc2, active compounds read low",0.992
same,normalized growth,"locus YLR370C, strain arc18, active compounds read low",0.929
same,normalized growth,"locus YLR384C, strain iki3, active compounds read low",0.995
same,normalized growth,"locus YML120C, strain ndi1, active compounds read low",0.833 (active)
same,normalized growth,"locus YMR058W, strain fet3, active compounds read low",0.908
same,normalized growth,"locus YMR125W, strain sto1, active compounds read low",0.933
same,normalized growth,"locus YMR129W, active compounds read low",0.98
same,normalized growth,"locus YMR205C, strain PFK2, active compounds read low",0.759 (active)
same,normalized growth,"locus YMR231W, strain pep5, active compounds read low",0.996
same,normalized growth,"locus YNL071W, strain lat1, active compounds read low",0.666 (active)
same,normalized growth,"locus YNL209W, strain ssb2, active compounds read low",0.958
same,normalized growth,"locus YNL248C, strain rpa49, active compounds read low",0.935
same,normalized growth,"locus YNL322C, strain KRE1 (second series), active compounds read low",0.996
same,normalized growth,"locus YNR049C, strain mso1, active compounds read low",0.974
same,normalized growth,"locus YOR001W, strain rrp6, active compounds read low",0.87 (active)
same,normalized growth,"locus YOR070C, strain gyp1, active compounds read low",0.883 (active)
same,normalized growth,"locus YOR080W, strain dia2, active compounds read low",0.991
same,normalized growth,"locus YOR083W, strain WHI5, active compounds read low",0.835 (active)
same,normalized growth,"locus YOR106W, strain vam3, active compounds read low",0.814 (active)
same,normalized growth,"locus YOR265W, strain rbl2, active compounds read low",0.969
same,normalized growth,"locus YOR270C, strain vph1, active compounds read low",0.653 (active)
same,normalized growth,"locus YOR290C, strain snf2, active compounds read low",0.767 (active)
same,normalized growth,"locus YPL051W, strain arl3, active compounds read low",0.768 (active)
same,normalized growth,"locus YPL078C, strain atp4, active compounds read low",0.828 (active)
same,normalized growth,"locus YPL106C, strain sse1, active compounds read low",0.881
same,normalized growth,"locus YPL240C, strain hsp82, active compounds read low",0.973

# Source: PubChem BioAssay AID1159580 (chemical genetic matrix, 2015)
